Bioassay records deposited in PubChem BioAssay by SRMLSC.
A340 absorber: absorbance at 340 nm. compound absorbance at 340 nm, fold over control. fold change at 10 µM. 65,000 tested, under 10 active. AID 708;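 active = at 10 µM dose, initial 340 nm absorbance at least 2 fold that of control wells; inactive = change under 2 fold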;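 also: initial absorbance extrapolated from kinetic A340 decline of NADH oxidation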
MK inhibit: S. pneumoniae mevalonate kinase inhibition | purified MK, PK/LDH-coupled NADH absorbance 340 nm | inhibition, % at 10 µM | 0.48% of 65,000 active;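 active = ranked among the strongest by inhibition in the single 10 µM screen, a fixed top-ranked set picked for dose follow-up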
NADH enzymes: blocks coupling enzymes of NAD/NADH assays. coupled PK/LDH NADH assays, four targets. IC50, µM (highest dose often 10 µM). 0.02% of 65,000 active;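 active = single-dose screening hits from any of four coupled enzyme assays that gave an IC50 when retested across doses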;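 also: the DPM-DC format reads NADH fluorescence rather than 340 nm absorbance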
Spn DPM-DC inh: S. pneumoniae DPM-DC inhibition; calls only at 10 µM; purified DPM-DC, PK/LDH coupled NADH fluorescence; AID 556; 0.49% of 65,000 active;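 active = the 320 compounds with the highest percent inhibition in the single-dose primary screen, excluding strongly autofluorescent ones, cut at about 32% in these data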;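 also: kinetic rate of NADH fluorescence loss reporting ADP formed by the decarboxylase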
PMK inhibit: S. pneumoniae PMK inhibition; 0.49% of 65,000 active; inhibition, % at 10 µM; purified PMK, PK/LDH-coupled NADH absorbance 340 nm;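 active = top-ranked compounds by inhibition in the single 10 µM screen, taking a fixed number of the strongest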
Autofluor 339: intrinsic fluorescence of library compounds, ex339/em460 – biochemical, MLSMR library, data from DPM-DC assay, artefact control, profiling panel; 5.5% of 65,000 active; compound autofluorescence, ex339/em460 nm, NADH buffer; stronger effect = higher value; 1 = no-compound wells, NADH background; fluorescence fold increase at 10 µM;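 active = at 10 µM, mean starting fluorescence two-fold or more over control wells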;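 also: signal is the first read of a kinetic run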
Hits are given with their value; - = inactive; . = no result given; + = active, no number. A selection: hits, their analogues and other compounds. The true share with any hit is near 6.5%.

SMILES | A340 absorber | MK inhibit | NADH enzymes | Spn DPM-DC inh | PMK inhibit | Autofluor 339
CCCCOC(=O)c1ccc(NC(=O)c2cnc3n(c2=O)CCS3)cc1 | - | - | - | - | - | 2
O=C(Nc1ccc2oc(-c3ccccc3Cl)nc2c1)c1cncc(Br)c1 | - | - | - | - | - | -
CCOc1ccc(-c2nnc(-c3snc(-c4ccc(F)cc4)c3N=CN(C)C)o2)cc1 | - | - | - | . | - | 3.8
Cc1noc(C)c1CSc1nc2ccccc2s1 | - | - | - | + | - | -
CCN1CCCC1CNC(=O)Cn1cnc2sc(C)c(S(=O)(=O)N3CCC(C)CC3)c2c1=O (stereo not given) | - | - | - | - | - | -
COc1cc2cc(C(c3nnnn3C3CCCC3)N3CCCCCC3)c(=O)[nH]c2cc1OC (stereo not given) | - | - | - | - | - | -
COc1ccc(N2CCN(C(CNS(=O)(=O)c3cc(F)ccc3F)c3cccnc3)CC2)cc1 (stereo not given) | - | - | - | - | - | -
CN1CCN(CC(=O)N(C)c2nc(-c3ccccc3)cs2)CC1 | - | - | - | - | - | -
Cc1csc(NC(=O)C2CCCO2)n1 (stereo not given) | - | - | - | - | - | -
CCOC(=O)C1=C(C)NC(=O)C1CC(=O)Nc1ccccc1 (stereo not given) | - | - | - | - | - | -
COc1ccc(-c2nc(C#N)c(N3CCOCC3)o2)cc1OC | - | 11 | - | . | - | 3.1
O=C(CN1CCN(c2ncccn2)CC1)N1CCN(C(c2ccccc2)c2ccccc2)CC1 | - | 49 | - | - | - | -
CCn1nnc(NC(=O)c2cccnc2)n1 | - | - | - | - | - | -
c1coc(-c2nnc(-c3ccc4c(c3)OCO4)o2)c1 | - | - | - | . | - | 2.2
COc1cc(-c2nnc(SCC(=O)c3ccccc3)o2)cc(OC)c1OC | - | - | - | - | - | -
COc1ccccc1CNc1ncnc2nc[nH]c12 | - | - | - | + | - | -
COc1ccc2nc(NC(=O)c3ccc(-n4nc(C)cc4C)cc3)sc2c1 | - | - | - | . | - | 5.11
N#Cc1c(F)cccc1N1CCOCC1 | - | - | - | - | - | 3.1
Cc1cc(=O)oc2ccc(OCC(=O)N3CCC(C)CC3)cc12 | - | - | - | + | - | -
CCc1ccc(N(CC(=O)Nc2ccc(OC)cc2OC)S(C)(=O)=O)cc1 | - | - | - | - | - | -
O=C(NCc1ccco1)c1cnn2c(C(F)(F)F)cc(-c3cccs3)nc12 | - | - | - | - | - | 2.3
Cc1ccc(NC(=O)c2ccco2)cc1NC(=O)CSc1nnc(-c2cccs2)n1C | - | - | - | - | - | -
O=C(NCc1ccc(F)cc1)c1cnc2sccn2c1=O | - | - | - | . | - | 2.1
Cc1cc(O)c(NC(=O)c2ccc(Br)o2)cc1C | - | - | - | - | - | -
O=C(CSc1ccc2nnc(-c3ccc(F)cc3)n2n1)N1CCCCC1 | - | - | - | - | - | -
SMILES | A340 absorber | MK inhibit | NADH enzymes | Spn DPM-DC inh | PMK inhibit | Autofluor 339
Cc1ccc(-n2ncc3c(=O)n(CC#N)cnc32)cc1 | - | - | - | - | - | -
CCCc1nc(NCc2ccco2)c(C#N)c2c1COC(C)(C)C2 | - | - | - | - | - | -
Cc1nn(-c2ccccc2)c2sc(-c3n[nH]c(=S)o3)cc12 | - | - | - | . | - | 3.86
Cn1cnc2c(sc3nc(N4CCOCC4)c4c(c32)CC(C)(C)OC4)c1=O | - | - | - | . | - | -
O=C1c2ccccc2NC2CCCCCN12 (stereo not given) | - | - | - | . | - | 3
COC(=O)CSc1nc(C)c(Oc2ccccc2)c(=O)[nH]1 | - | - | - | - | - | -
CC(=O)N1CCCc2cc(S(=O)(=O)NC(C(=O)NCc3ccc(C)cc3)C(C)C)ccc21 (stereo not given) | - | - | - | - | - | -
CCOc1ccccc1-c1nc2c([nH]1)c(=O)n(C)c(=O)n2C | - | - | - | - | - | 2.9
O=C1CC(c2ccc(F)c(Br)c2)C2=C(CCCC2=O)N1 (stereo not given) | - | - | - | - | - | -
CCCc1cc(=O)oc2cc(OCC(=O)Nc3cc(C)on3)ccc12 | - | - | - | - | - | 3.6
Cc1noc(C)c1CSc1nnc(-c2ccncc2)n1-c1cccc(Cl)c1C | - | - | - | - | 25 | -
COc1cc2c(C)nc(C)c(C#N)c2cc1OC | - | - | - | - | - | -
CCOc1cc(C2Nc3ccccc3C(=O)N2c2ccccc2)ccc1O (stereo not given) | - | - | - | . | - | 3.6
